High-throughput results from PubChem BioAssay.
TDP1 cell CPT: qHTS for Inhibitors of human tyrosyl-DNA phosphodiesterase 1 (TDP1): qHTS in cells in presence of CPT. chicken DT40 Tdp1-/-;hTDP1 cells + 20 nM CPT, ATP luminescence, 48 h. Potency, µM (titrated, usually from 46.2 µM), inactives show at the top dose activity change, negative = growth inhibition, usual class: inhibitors. 420,000 compounds, 12% hits. AID 686979, 2013; also: potency is read from the fitted curve at half-maximal effect; % is scaled to controls: 0 for no effect and ±100 for the full control effect; nearly all actives have a fitted effect of over 55% in size
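Chicken DT40 Tdp1-/- cells stably complemented with human TDP1 were seeded at 400 cells/well in medium containing 20 nM camptothecin, exposed to pin-transferred compounds, and grown at 37 °C for at least 48 hr. Viability was read as ATP luminescence.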
IL1B secr inh: qHTS for Inhibitors of Inflammasome Signaling: IL-1-beta AlphaLISA Primary Screen. THP-1 LPS/ATP IL-1B secretion, AlphaLISA, 16 h; stronger effect = lower value. activity change, % at 57.5 µM. 360,000 compounds, 4.7% hits; in the data active = activity change below about -50%; inconclusive = mostly about -30% to -49%; also: % is scaled to controls: 0 for no effect and ±100 for the full control effect
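THP-1 cells pretreated 1 hr with compounds (up to 57.5 uM final), then stimulated with LPS (250 ng/mL final) plus ATP (1.25 mM final); secreted IL-1B measured by AlphaLISA after 16 hr, decreased signal indicating inhibition.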
HepG2 tox: qHTS for Inhibitors of TGF-b: Cytotox Counterscreen | HepG2 CAGA-GFP viability, ATP luminescence, 18 h | Potency, µM (doses to about 46.1 µM), for inactives: at the top dose activity change, negative = cytotoxicity, actives largely listed as cytotoxic | 410,000 compounds, 0.76% hits; also: potency is read from the fitted curve at half-maximal effect
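CellTiter-Glo luminescence gave cytotoxicity after 18 hours at 37 degrees C. The cells were HepG2 CAGA-GFP in 1% FBS DMEM, stimulated with 500 pg/mL TGF-beta after compound addition. %Activity was normalised to no-cell wells (complete cell-killing) and DMSO (no toxicity), and curves were fitted and classified.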
DT40 TDP1 no CPT: qHTS for Inhibitors of human tyrosyl-DNA phosphodiesterase 1 (TDP1): qHTS in cells in absence of CPT; DT40 Tdp1-/- hTDP1 cells, no CPT, ATP luminescence, 48 h; Potency, µM (series often up to 46.2 µM), inactives show top-dose activity change, negative = growth inhibition, hits mostly inhibitors; 420,000 compounds, 15% hits; AID 686978, 2013; also: potency is read from the fitted curve at half-maximal effect; % is scaled to controls: 0 for no effect and ±100 for the full control effect; nearly all actives have a fitted effect of over 55% in size
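A cellular qHTS used chicken DT40 cells lacking endogenous Tdp1 but carrying stably transfected human TDP1. Compounds were applied without camptothecin, and cell growth kinetics were judged by ATP-dependent luminescence after ≥48 hr.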
TGFb SMAD3 inh: qHTS for Inhibitors of TGF-b; HepG2 CAGA-GFP TGF-b/SMAD3 reporter, GFP fluorescence, 18 h; TGF-beta stimulated, 500 pg/mL final; Potency, µM (titrated, usually from 46.1 µM), inactives show top-dose activity, negative = inhibition, usual class: inhibitors; 410,000 compounds, 1.2% hits; AID 588855, 2011; also: potency is read from the fitted curve at half-maximal effect; % is scaled to controls: 0 for no effect and ±100 for the full control effect; nearly all actives have a fitted effect of over 65% in size
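First, reporter cells (HEPG2 CAGA-GFP) rested 2 h at 37 degrees C. Next, compounds were pinned in and TGF-beta added to 500 pg/mL final. After 18 h, GFP was imaged per cell and summed per well.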
TDP1 inh: qHTS Assay for Inhibitors of Tyrosyl-DNA Phosphodiesterase (TDP1) | 350,000 compounds, 0.28% hits | recombinant TDP1, AlphaScreen DNA substrate cleavage | AID 485290, 2010 | Tyrosyl-DNA phosphodiesterase 1 (Homo sapiens), Q9NUW8 | Potency, µM (series often up to 130 µM), for inactives: at the top dose activity change, negative = inhibition, most hits filed as inhibitors; also: potency is read from the fitted curve at half-maximal effect; % is scaled to controls: 0 for no effect and ±100 for the full control effect; nearly all actives have a fitted effect of over 40% in size
Target sequence (Q9NUW8 whole entry, looked up): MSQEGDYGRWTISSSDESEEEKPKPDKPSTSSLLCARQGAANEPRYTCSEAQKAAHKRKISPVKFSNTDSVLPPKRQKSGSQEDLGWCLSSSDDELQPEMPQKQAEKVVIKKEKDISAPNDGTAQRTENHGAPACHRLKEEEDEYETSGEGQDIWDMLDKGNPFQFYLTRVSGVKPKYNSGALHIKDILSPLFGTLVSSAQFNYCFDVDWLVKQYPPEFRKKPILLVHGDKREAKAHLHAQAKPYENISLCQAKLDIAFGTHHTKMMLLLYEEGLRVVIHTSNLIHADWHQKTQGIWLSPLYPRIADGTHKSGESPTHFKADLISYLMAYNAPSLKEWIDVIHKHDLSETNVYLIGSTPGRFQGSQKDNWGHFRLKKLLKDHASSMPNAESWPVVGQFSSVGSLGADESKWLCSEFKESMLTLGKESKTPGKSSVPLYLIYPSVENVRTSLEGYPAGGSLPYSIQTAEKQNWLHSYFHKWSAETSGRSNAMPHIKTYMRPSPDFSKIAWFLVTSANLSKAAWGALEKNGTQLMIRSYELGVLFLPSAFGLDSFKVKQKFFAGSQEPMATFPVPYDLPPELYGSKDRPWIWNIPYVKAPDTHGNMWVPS
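Enzyme-compound mixtures sat 15 min at room temperature, followed by a 5 min reaction with 15 nM final substrate and 10 min with AlphaScreen beads. Recombinant human Tdp1 was used at 1 nM final.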
Numbers without * were called inactive; ? = inconclusive; nt = no result given; [ ] = remark or other dose. Hits are enriched below; roughly 19% of the tested compounds scored in any of these assays. Unless noted, calls follow the shape of the dose curve; as a rule, active = well fitted curve in the direction sought with a large enough effect; inconclusive = small, poorly fitted or top-dose-only effect, or another doubt; inactive = no such curve, though single readings can be large; an effect the other way counts as inactive or inconclusive.

SMILES	TDP1 cell CPT	IL1B secr inh	HepG2 tox	DT40 TDP1 no CPT	TGFb SMAD3 inh	TDP1 inh
CC(CCc1ccccc1)NC(=O)CSc1n[nH]c(-c2ccccc2Cl)n1 (centres undefined)	?	nt	-24.8%	?	?	5.4%
CCOc1ccc(S(=O)(=O)N2CCCC(C(=O)NCc3cccnc3)C2)cc1C (centres undefined)	?	14.6	-7.9%	25.9µM*	-22.3%	6.5%
CCSc1nnc(-c2cccc(S(=O)(=O)N(C)C)c2)n1-c1cc(OC)ccc1OC	14.1µM*	8.8	-27.3%	?	22.8%	2.9%
N#CCCn1c2ccccc2c2nc3ccccc3nc21	?	-91.4*	-3.2%	9.2µM*	28.4%	-2.0%
CCCCNc1nc(C)nc2c1nc(-c1ccccc1)n2CCN(C)C	nt	nt	nt	nt	nt	7.5%
CC(/C=C1\SC(=O)N(CC(=O)Nc2ccc(O)cc2)C1=O)=C\c1ccccc1	-23.8%	-76.4*	-32.9%	-23.8%	?	4.1%
Cc1ccc(N2CC(NC(=O)c3ccc(Br)o3)CC2=O)cc1C (centres undefined)	-24.2%	nt	-8.0%	?	-6.1%	-2.6%
N=c1c2c(-c3ccccc3)c(-c3ccccc3)n(Cc3ccco3)c2ncn1CCCn1ccnc1	18.4µM*	-23.4	-80.2%	18.4µM*	?	5.9%
CC1=C(C(=O)Nc2cccnc2)C(c2ccc(F)cc2)n2nc(-c3cccc(C)c3)nc2N1 (centres undefined)	?	nt	-8.6%	?	-3.9%	nt
O=c1c(N2CCOCC2)c(N2CCOCC2)c1=O	-6.4%	0.0	-14.5%	-3.5%	?	5.2%
O=C(Cc1cccs1)Nc1nc(-c2ccccc2)cs1	23.1µM*	-69.9*	-32.7%	8.2µM*	0.9%	3.0%
O=C1NN(c2ccccc2)C(=O)/C1=C/c1coc2ccccc2c1=O	?	-11.0	28.1%	?	?	0.0%
CC(=O)CC1N(S(=O)(=O)c2ccc(C)cc2)c2ccccc2N1S(=O)(=O)c1ccc(C)cc1	18.8%	0.0	nt	7.1%	nt	nt
COc1ccccc1-c1ncn(Cc2cccc(-c3ccccc3)c2)c1CC(C)C	20.6µM*	-90.6*	nt	18.4µM*	nt	nt
C=CCc1ccc(OCCCCN2CCC(C)CC2)c(OC)c1	?	-7.5	-18.6%	16.4µM*	-10.5%	8.1%
Fc1cccc(Cc2c(C3CCCCC3)nc3c4ccccc4ccn23)c1	23.1µM*	0.0	nt	13µM*	nt	nt
CC(C)(C)N(Cc1ccccc1)C(=O)COC(=O)C1CC1	-6.1%	-12.8	-10.8%	-20.8%	3.7%	0.4%
Cn1c2c(c(=O)n(C)c1=O)C(c1ccc(Br)cc1)Nc1ccccc1O2 (centres undefined)	-10.4%	24.4	2.9%	?	-18.1%	1.0%
Cn1c(=O)c2c(SCC(=O)NCc3ccco3)nc(CC(C)(C)C)nc2n(C)c1=O	?	24.4	-24.5%	18.4µM*	-1.3%	2.5%
Cc1ccc(SCC(=O)Nc2ccc(N3CCN(C)CC3)c(F)c2)c(C)c1	20.6µM*	-20.0	1.8%	16.4µM*	0.5%	5.4%
Cc1ccc(C)c(CN2C(=O)CSc3ccc(C(=O)NCCc4ccc(Cl)cc4)cc32)c1	8.2µM*	nt	-2.7%	?	-3.4%	2.9%
Cc1c(C(=O)N2CCOCC2)oc2c1-c1nn(CC(=O)NCc3cccc(Cl)c3)cc1CC2	?	nt	-3.4%	16.4µM*	-17.3%	7.7%
O=C(c1ccccc1)C1CN(Cc2ccccc2)CCC1(O)c1ccccc1 (centres undefined)	7.31µM*	?	-23.1%	11.6µM*	?	3.6%
O=C(CN1C(=O)NC2(CCCC2)C1=O)N1CCN(c2ccccc2Cl)CC1	-10.5%	13.0	-6.8%	-26.7%	-15.1%	nt
COc1ccc(/C=C/C(=O)N(C(C)C)C(C)C)cc1Br	?	-26.0	-6.2%	12.6µM*	-1.9%	2.6%
SMILES	TDP1 cell CPT	IL1B secr inh	HepG2 tox	DT40 TDP1 no CPT	TGFb SMAD3 inh	TDP1 inh
CCn1c(C)nc2cc(C(=O)NNC(=O)CN(C)S(=O)(=O)c3ccc(NC(C)=O)cc3)ccc21	16.3%	-4.0	-10.2%	-8.3%	0.7%	-0.2%
Cc1cccc(NC(=O)c2sc3nc(-c4ccccc4)cn3c2C)n1	?	-58.6*	-20.8%	?	-28.8%	-7.4%
CCSc1ccccc1C(=O)N1CCC2(CC1)CC(=O)c1ccccc1O2	-45.6%	-0.8	-16.9%	16.4µM*	-14.1%	-11.0%[0.505 µM]
O=C(N/N=C/c1ccc(OCc2ccccc2)cc1)c1ccco1	?	23.9	-4.8%	?	-11.1%	1.2%
CS(=O)(=O)c1ccc(Cl)c(NC(=O)CN2CCN(S(=O)(=O)/C=C/c3ccccc3)CC2)c1	?	-17.0	1.3%	3.26µM*	?	nt
O=C(OCc1cc(=O)n2nc(-c3cccs3)sc2n1)c1ccccc1Cl	-6.1%	nt	-2.3%	-8.9%	-1.7%	-0.6%
CC(=O)Nc1cccc(-c2ccnc3c2CC(C(=O)NCC2CCOCC2)O3)c1 (centres undefined)	2.59µM*	0.0	0.7%	2.31µM*	-3.9%	nt
Nc1nonc1-n1nnc(C(=O)N/N=C/c2cccs2)c1-c1ccc2c(c1)OCO2	?	-11.2	-0.7%	-27.9%	-12.2%	4.8%
C=CCOc1ccc(C2C(C#N)=C(N)N(Nc3ccccc3)C3=C2C(=O)CCC3)cc1OC (centres undefined)	?	13.6	-19.6%	16.4µM*	-9.2%	3.1%
CN1CC[C@@H]2C(=O)N3CCc4ccc(-c5ccc6c(c5)OCO6)cc4[C@@H]3C[C@@H]21	18.4µM*	-16.1	-15.7%	?	-30.6%	nt
O=C(Nc1ccc(NC(=O)c2ccc(Br)cc2)c(Cl)c1)c1ccc(Br)cc1	6.9%	nt	-0.2%	3.5%	3.3%	2.2%[12.3 µM]
CN1CCN(C(=O)CN2C(=O)NC(C)(c3ccc4ccccc4c3)C2=O)CC1 (centres undefined)	-4.2%	-0.3	2.7%	-1.6%	-3.8%	-0.7%
O=C(CC1C[C@H](C(=O)N2CCOCC2)[C@@]2(CCC3CCCC3)c3[nH]c4ccccc4c3CCN2C1=O)NCCc1ccccn1 (some centres undefined)	20.6µM*	0.0	-16.9%	?	-34.6%	3.7%
CC(=O)c1ccc(NC(=O)CCc2nc3sc4c(c3c(=O)[nH]2)CCCC4)cc1	?	-5.6	-2.7%	?	3.6%	-1.3%
